Most compounds without a hit are left out; they make up all but 9% or so of the library.
BAZ2B block: qHTS Assay for Inhibitors of BAZ2B. Bromodomain adjacent to zinc finger domain protein 2B (Homo sapiens), Q9UIF8. AlphaScreen BAZ2B-H3K14Ac peptide displacement. Potency, µM (series often up to 114 µM), for the others: at the top dose activity change, negative = inhibition, actives largely listed as inhibitors. 4.4% of 360,000 active. AID 504333, 2011; also: % is scaled to controls: 0 for no effect and ±100 for the full control effect; nearly all actives have a fitted effect of over 60% in size
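AlphaScreen displacement of biotin-H3(5-23)K14Ac peptide (50 nM final) from BAZ2B (50 nM final) in PBS pH 7.4, 0.01% Tween-20; complex preformed 30 min RT, then compounds (top 110 uM) 30 min RT, beads 20 min dark.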
G9a inh: qHTS Assay for Inhibitors of Histone Lysine Methyltransferase G9a; Histone-lysine N-methyltransferase EHMT2 (Homo sapiens), Q96KQ7; G9a H3K9 monomethylation, AlphaScreen, 2 h; Potency, µM (top dose mostly 102 µM), for inactives: at the highest dose activity, negative = inhibition, usual class: inhibitors; 8.8% of 350,000 active; AID 504332, 2011; also: % is scaled to controls: 0 for no effect and ±100 for the full control effect; nearly all actives have a fitted effect of over 75% in size
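G9a (20 nM) preincubated 15 min RT with compounds, then 500 nM biotinylated H3K9 peptide and 20 uM SAM added; 2 h RT reaction. Monomethyl-H3K9 product detected by AlphaScreen with anti-H3K9me1 antibody, streptavidin donor and anti-rabbit IgG acceptor beads.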
HP1b chromo inh: HTS for Inhibitors of HP1-beta Chromodomain Interactions with Methylated Histone Tails; 0.56% of 390,000 active; Chromobox protein homolog 1 (Homo sapiens), P83916; AID 540317, 2011; Potency, µM (titrated, usually from 114 µM), for the others: top-dose activity change, negative = inhibition, hits mostly inhibitors; AlphaScreen HP1-beta / biotin-H3K9me3 peptide binding; also: nearly all actives have a fitted effect of over 70% in size
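HP1-beta protein (50 nM final) preincubated 30 min at room temperature with biotinylated H3(1-18)K9me3 peptide (50 nM) in PBS pH 7.4, 0.01% Tween-20, then compound added for 30 min. AlphaScreen streptavidin donor/nickel chelate acceptor beads (10 ug/mL final), 30 min dark, luminescence read.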
ALOX12 inh: Primary qHTS assay for inhibitors of human arachidonate 12S-lipoxygenase (ALOX12): Round 2 | Polyunsaturated fatty acid lipoxygenase ALOX12 (Homo sapiens), P18054 | purified 12hLO, xylenol orange hydroperoxide absorbance | Potency, µM (doses to about 108 µM), for inactives: at the highest dose activity change, negative = inhibition, usual class: inhibitors | 1.1% of 580,000 active | AID 1671190, 2021; also: % is scaled to controls: 0 for no effect and ±100 for the full control effect
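Purified human 12hLO at 150 nM in 25 mM Hepes, 0.01% Triton X-100, pH 7.0, preincubated 15 min at room temperature with compound. Reaction started with 40 uM arachidonic acid, 30 min at room temperature. Hydroperoxide measured by Fe-xylenol orange, 573/405 nm absorbance ratio.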
PLK1 PBD block: qHTS for Inhibitors of PLK1-PDB (polo-like kinase 1 - polo-box domain): Primary Screen | Serine/threonine-protein kinase PLK1 (Homo sapiens), P53350 | Plk1 PBD binding of FITC phosphopeptide, fluorescence polarization | Potency, µM, for inactives: max response, negative = inhibition, most hits filed as inhibitors | 2.8% of 360,000 active; also: series mostly up to about 57 µM; % is scaled to controls: 0 for no effect and ±100 for the full control effect; nearly all actives have a fitted effect of over 65% in size
JMJD2A Tudor inh: qHTS Assay for Inhibitors of JMJD2A-Tudor Domain; Lysine-specific demethylase 4A (Homo sapiens), O75164; AlphaScreen JMJD2A-Tudor / H3K4me3 peptide binding; Potency, µM (highest dose often 114 µM), inactives show at the highest dose activity change, negative = inhibition, usual class: inhibitors; 4.4% of 390,000 active; AID 504339, 2011; also: % is scaled to controls: 0 for no effect and ±100 for the full control effect; nearly all actives have a fitted effect of over 50% in size
Target sequence (O75164 whole entry, looked up, the tested form may be a part): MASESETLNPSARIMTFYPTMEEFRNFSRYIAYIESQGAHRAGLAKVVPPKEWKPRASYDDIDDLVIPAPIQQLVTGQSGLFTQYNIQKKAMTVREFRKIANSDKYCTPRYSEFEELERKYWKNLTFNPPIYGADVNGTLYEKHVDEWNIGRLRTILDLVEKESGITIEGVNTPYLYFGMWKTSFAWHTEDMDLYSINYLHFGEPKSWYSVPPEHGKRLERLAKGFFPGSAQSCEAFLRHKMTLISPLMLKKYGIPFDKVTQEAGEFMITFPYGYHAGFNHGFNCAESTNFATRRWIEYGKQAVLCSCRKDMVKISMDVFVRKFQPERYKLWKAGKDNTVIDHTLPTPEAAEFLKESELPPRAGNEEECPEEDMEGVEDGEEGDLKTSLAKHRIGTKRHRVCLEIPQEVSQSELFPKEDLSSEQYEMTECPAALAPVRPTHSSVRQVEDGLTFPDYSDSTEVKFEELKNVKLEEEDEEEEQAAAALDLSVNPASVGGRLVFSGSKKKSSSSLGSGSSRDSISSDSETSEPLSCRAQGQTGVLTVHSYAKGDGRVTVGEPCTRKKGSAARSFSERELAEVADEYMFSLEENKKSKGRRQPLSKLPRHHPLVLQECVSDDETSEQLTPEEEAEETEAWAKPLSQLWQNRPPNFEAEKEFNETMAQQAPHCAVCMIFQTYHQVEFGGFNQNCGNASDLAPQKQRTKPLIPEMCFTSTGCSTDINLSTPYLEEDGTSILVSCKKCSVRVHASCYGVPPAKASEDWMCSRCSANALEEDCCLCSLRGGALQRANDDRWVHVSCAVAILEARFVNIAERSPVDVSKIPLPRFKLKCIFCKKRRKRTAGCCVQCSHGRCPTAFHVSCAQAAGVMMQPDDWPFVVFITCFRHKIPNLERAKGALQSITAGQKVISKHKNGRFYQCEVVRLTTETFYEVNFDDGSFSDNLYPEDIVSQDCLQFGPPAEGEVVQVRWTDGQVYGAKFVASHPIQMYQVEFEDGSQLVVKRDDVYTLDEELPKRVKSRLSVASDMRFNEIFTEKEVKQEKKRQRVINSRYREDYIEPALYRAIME
* = called active by the depositor; ? = inconclusive; . = no result given; [ ] = another dose, or the depositor's remark. Calls follow the shape of the dose curve; as a rule, active = well fitted curve in the direction sought with a large enough effect; inconclusive = small, poorly fitted or top-dose-only effect, or another doubt; inactive = no such curve, though single readings can be large; an effect the other way counts as inactive or inconclusive. Potency is read from the fitted curve at half-maximal effect.

SMILES	BAZ2B block	G9a inh	HP1b chromo inh	ALOX12 inh	PLK1 PBD block	JMJD2A Tudor inh
CCc1ccc(-c2cc3c(=O)n(CC(=O)NCCCN4CCN(CC)CC4)nc(C)n3n2)cc1	-20.1%	-14.9%	30.2%	-16.4%	-9.7%	-13.2%
COc1cc(NC(=O)CN2CCN(c3ccccn3)CC2)cc(OC)c1OC	4.2%	44.7µM*	2.2%	-1.7%	-7.1%	0.0%
COc1ccc(S(=O)(=O)N2CCC(C(=O)NCCC(=O)Nc3cccc(Cl)c3)CC2)cc1	-21.9%	-6.4%	23.1%	0.0%	6.7µM*	15.8µM*
O=C(O)c1ccccc1-c1ccccc1C(=O)NCc1ccccc1F	0.8%	.	22.0%	18.5%	-9.3%	-4.1%
CCOC(=O)c1c(C)oc2c1c1c(c3ccccc32)OCN(Cc2ccccn2)C1	44.7µM*	12.3%[0.501 µM]	-8.0%	?	?	?
O=C(O)C1=C[C@H](c2csc3ccccc23)C[C@H](OCc2ccc(CO)cc2)O1	-12.3%	1.1%[12.7 µM]	24.2%	?	-10.6%	-22.4%
Cc1nn(C)c(C)c1CCC(=O)N1CCC(Cc2noc(C3CCOCC3)n2)C1 (stereo unspecified)	.	.	.	39.8%	.	.
O=C(CSc1nnc(CNC(=O)c2ccccc2)o1)Nc1nccs1	79.4µM*	35.1%	49.2%	10.7%	-5.6%	?
CCCOc1ccc(C(O)(CCC)CCN2CCCCC2)cc1 (stereo unspecified)	-2.9%	19.1%[59 µM]	12.7%	0.0%	-16.7%	-1.9%
Cc1c(C(=O)N2CCCC2)c(S(=O)(=O)N2CCCCC2)c(C)n1C	-11.1%	4.3%[59 µM]	48.5%	1.2%	-11.4%	-6.9%
COc1ccccc1OC1=NS(=O)(=O)c2ccccc21	?	44.7µM*	57.5%	?	?	-3.4%[11.4 µM]
CCc1ccc(OCC(=O)NNC(=S)NC(=O)C2CCCCC2)c(Br)c1	-12.4%	?	8.7%	7.94µM*	-14.7%	?
CCc1cccc(CC)c1NC(=O)CN1CCN(S(=O)(=O)c2ccccc2)CC1	-14.5%	44.7µM*	7.8%	-0.4%	-8.2%	-9.7%
O=C(c1ccccc1)n1nnc2ccccc21	8.0%	4.2%[59 µM]	41.3%	-4.2%	5.97µM*	-3.4%
COc1ccc(Cl)cc1NC(=O)C(=O)NCc1ccc(Cl)cc1	9.2%	17.1%[59 µM]	21.7%	15.4%	.	10.1%
C=CCn1c(SCC(=O)N(C)C2CCS(=O)(=O)C2)nnc1-c1ccccc1 (stereo unspecified)	-3.6%	56.2µM*	-11.7%	-4.7%	-8.5%	-17.4%
NC(=O)c1cc[n+](CC(=O)c2ccc(NC(=O)c3ccccc3)cc2)cc1	-15.1%	-1.9%	19.1%	-5.1%	23.8µM*	?
CC1(C)CC(=O)C(Sc2ccccc2C(=O)O)=C(O)C1	-7.6%	?	9.1%	-9.3%	-17.6%	25.1µM*
NC(Cc1ccccc1)c1csc(Nc2ccc(C(=O)NCCO)cc2)n1 (stereo unspecified)	.	.	.	3.3%	-7.8%	.
O=C(NCC1(COc2ccccc2)C[C@@H](O)[C@@H](O)C1)c1cnccn1 (stereo partly specified)	.	.	.	110.9%[176 µM]	.	.
CC1CCCC(C)N1C(=C(Cl)Cl)C(=C1SCCS1)[N+](=O)[O-] (stereo unspecified)	17.8µM*	35.5µM*	?	-3.0%	-11.9%	-18.8%[11.4 µM]
Cc1nc2cc(NC(=O)C3COc4ccccc4O3)ccc2s1 (stereo unspecified)	-28.4%	50.1µM*	4.6%	18.2%	-2.5%	-15.8%
CNC(=O)c1sc(-c2cccs2)nc1C	.	44.7µM*	27.6%	?	-16.3%	0.0%
CCCOc1ccc(NC(=O)CNC(=O)c2cc(OC)cc(OC)c2)cc1OCCC	-21.5%	11.4%	31.4%	?	-3.8%	-24.8%
O=C1C=C(C2CCCCC2)C(=O)c2ccccc21	.	.	?	44.7µM*	-6.2%	39.8µM*
SMILES	BAZ2B block	G9a inh	HP1b chromo inh	ALOX12 inh	PLK1 PBD block	JMJD2A Tudor inh
COc1cc(C(C)=O)ccc1OC(=O)c1cc2cccc(OC)c2oc1=O	-30.2%	35.5µM*	35.8%	-28.0%	?	-8.8%
Cc1ccc(-c2nc(N3CCOCC3)sc2C(=O)N2CCOCC2)cc1	9.3%	5.2%[59 µM]	13.9%	16.5%	-5.0%	-5.8%
Cc1cccc(C)c1NC(=O)CNC(=O)CCCN1C(=O)c2cccc3cccc(c23)C1=O	-2.0%	11.6%[12.7 µM]	28.6%	-26.5%	-4.6%	-9.7%
CCOC(=O)CC1=C(C(=O)OCC)C(c2cccnc2)C(C#N)=C(N)O1 (stereo unspecified)	-19.0%	0.7%[59 µM]	31.4%	463.3%	-12.8%	-5.8%
Cc1ccc(OCC(=O)NCCO)c(Br)c1	4.0%	-31.9%	20.8%	-0.6%	-5.2%	-14.4%
Nc1nc(SCc2cccc([N+](=O)[O-])c2)n[nH]1	0.3%	-7.4%	18.9%	0.0%	-9.4%	-7.6%
NCCN1CCN(S(=O)(=O)c2ccc([N+](=O)[O-])cc2)C=C1c1ccc(Cl)cc1	56.2µM*	1.6%[0.501 µM]	-11.9%	?	-8.3%	?
COc1ccc(/C(N)=N/OC(=O)CCCN2C(=O)c3ccccc3C2=O)cc1OC	-14.6%	-7.6%	12.3%	-2.5%	23.8µM*	?
COc1ccc(S(=O)(=O)N2CCN(CC(=O)Nc3ccc(F)c(F)c3)CC2)cc1	8.1%	44.7µM*	13.1%	0.0%	-1.9%	-10.6%
Fc1ccc(N2CCN(c3nc(CN4CCOCC4)nc4scc(-c5ccccc5)c34)CC2)cc1	11.2µM*	8.91µM*	?	-1.3%	-12.6%	44.7µM*
COc1cc(C2C(C(=O)c3cccs3)=C(O)C(=O)N2CCN2CCOCC2)cc(OC)c1OC (stereo unspecified)	2.5%	?	40.2%	0.0%	-8.2%	2.1%
CCOC(=O)[C@@H]1[C@H]2COc3ccc(Br)cc3[C@H]2N2C(=O)N(c3ccc(Br)cc3)C(=O)[C@]12C	-11.1%	.	8.5%	?	-6.6%	-19.4%
Cc1cc2n(n1)SC(Nc1ccccc1)N2 (stereo unspecified)	-33.4%	1.78µM*	?	14.1µM*	-3.1%	7.94µM*
Cc1noc(C)c1NC(=O)N(C)C[C@@H]1Oc2c(NC(=O)NC(C)C)cccc2C(=O)N([C@@H](C)CO)C[C@@H]1C	.	.	54.0%	-4.5%	-8.5%	-6.8%

Source: PubChem (National Center for Advancing Translational Sciences (NCATS))
